The text below walks through data of PubChem BioAssay (NCI).

This is part of a sample that, as a whole, favours compounds with a hit. Of some 83,000 tested, about 20% had one in any assay.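 Growth was measured after 48 h exposure to one concentration of compound in 96-well plates. Values under 10 count as active.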 The source made the active and inactive calls.

This experiment concerns HL-60(TB) leukemia. The experiment can be described thus: NCI-60 one-dose screen, 48 h (100 = growth as untreated, 0 = no growth, -100 = all killed). The settings on record: 10 µM unless noted.
In the case of `CC1(c2cc3cc(Cl)ccc3oc2=O)NC(=O)c2c(/C=C/C(=O)OC3CC4CCC3(C)C4(C)C)cccc2N1` (centres undefined), the growth is 29% (inactive).
For `Clc1ccccc1Nc1nnc(-c2c[nH]c3ccccc23)o1` the value was -0.476% (active).
For `CCC(=O)c1cc(C(=O)OC)c2ccc3c4ccccc4ccc3n12` the value was 103% (inactive).
For `COc1cccc(-c2ccc(/C=N/NC(=O)c3[nH]c4ccc(Br)cc4c3-c3ccccc3)s2)c1` the value was -28.2% (active).
